For assay [1], the target named is Serine/threonine-protein kinase pim-2 (Homo sapiens) (UniProt Q9P1W9). The settings on record: at 1 µM.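 Also: each value is a mean of the inhibition measurements against the kinase.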
Assay [2] addresses Serine/threonine-protein kinase pim-3 (Homo sapiens) (UniProt Q86V86). The conditions noted are these: at 0.1 µM.
Assay [3] shares this target. The settings on record: at 1 µM.
For assay [4], the target named is T1, MAP kinase-activated protein kinase 5 (Homo sapiens) (UniProt Q8IW41).
T1 sequence (whole entry): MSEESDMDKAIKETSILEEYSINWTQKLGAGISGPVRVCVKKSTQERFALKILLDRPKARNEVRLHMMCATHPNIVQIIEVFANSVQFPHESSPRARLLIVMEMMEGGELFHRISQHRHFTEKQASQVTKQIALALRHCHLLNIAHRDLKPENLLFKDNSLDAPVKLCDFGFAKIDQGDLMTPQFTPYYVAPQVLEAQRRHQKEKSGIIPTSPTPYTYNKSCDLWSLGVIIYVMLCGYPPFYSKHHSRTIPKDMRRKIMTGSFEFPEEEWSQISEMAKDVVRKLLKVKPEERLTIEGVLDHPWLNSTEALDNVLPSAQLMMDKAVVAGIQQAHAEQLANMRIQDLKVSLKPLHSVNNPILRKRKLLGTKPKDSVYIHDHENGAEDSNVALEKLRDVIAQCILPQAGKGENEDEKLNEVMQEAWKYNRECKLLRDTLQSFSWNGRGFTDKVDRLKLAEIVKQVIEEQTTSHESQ
The settings on record: at 0.1 µM.

For assay [5], the target named is T1, MAP kinase-activated protein kinase 5 (Homo sapiens). The conditions noted are these: at 1 µM.
The target in assay [6] is Serine/threonine-protein kinase SIK1 (Homo sapiens) (UniProt P57059). The settings on record: at 0.1 µM.
Chain of Serine/threonine-protein kinase SIK1 (Homo sapiens) (P57059 whole entry): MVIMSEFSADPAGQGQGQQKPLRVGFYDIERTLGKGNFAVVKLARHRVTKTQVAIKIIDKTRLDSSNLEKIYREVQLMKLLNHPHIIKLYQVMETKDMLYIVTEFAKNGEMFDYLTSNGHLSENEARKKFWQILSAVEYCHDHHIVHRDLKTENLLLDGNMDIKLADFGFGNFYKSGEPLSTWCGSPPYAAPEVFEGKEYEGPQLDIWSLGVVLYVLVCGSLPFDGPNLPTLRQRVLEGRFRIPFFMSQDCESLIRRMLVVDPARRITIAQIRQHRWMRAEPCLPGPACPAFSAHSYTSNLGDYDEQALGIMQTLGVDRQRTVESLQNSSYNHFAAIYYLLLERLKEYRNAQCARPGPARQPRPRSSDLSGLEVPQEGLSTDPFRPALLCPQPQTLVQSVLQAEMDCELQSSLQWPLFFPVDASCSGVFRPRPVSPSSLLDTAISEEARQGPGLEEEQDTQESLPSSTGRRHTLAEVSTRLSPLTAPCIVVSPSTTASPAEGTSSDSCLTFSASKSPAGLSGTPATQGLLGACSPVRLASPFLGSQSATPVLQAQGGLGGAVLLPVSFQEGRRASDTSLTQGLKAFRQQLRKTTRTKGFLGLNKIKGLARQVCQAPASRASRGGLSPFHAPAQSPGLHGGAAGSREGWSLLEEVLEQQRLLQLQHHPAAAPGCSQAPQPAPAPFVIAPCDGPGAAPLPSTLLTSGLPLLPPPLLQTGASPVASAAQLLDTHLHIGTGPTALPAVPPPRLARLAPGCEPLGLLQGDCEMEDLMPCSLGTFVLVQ
Assay [7] has the same target. The conditions noted are these: at 1 µM.
Assay [8] has as its target Serine/threonine-protein kinase SIK2 (Homo sapiens) (UniProt Q9H0K1). The conditions noted are these: at 0.1 µM.
Assay [9] shares this target. The conditions noted are these: at 1 µM.
The target in assay [10] is T2, Serine/threonine-protein kinase TBK1 (Homo sapiens) (UniProt Q9UHD2).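 Also: values are the mean TBK1 inhibition, taken from the GSK PKIS screening data.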
T2 sequence (whole entry): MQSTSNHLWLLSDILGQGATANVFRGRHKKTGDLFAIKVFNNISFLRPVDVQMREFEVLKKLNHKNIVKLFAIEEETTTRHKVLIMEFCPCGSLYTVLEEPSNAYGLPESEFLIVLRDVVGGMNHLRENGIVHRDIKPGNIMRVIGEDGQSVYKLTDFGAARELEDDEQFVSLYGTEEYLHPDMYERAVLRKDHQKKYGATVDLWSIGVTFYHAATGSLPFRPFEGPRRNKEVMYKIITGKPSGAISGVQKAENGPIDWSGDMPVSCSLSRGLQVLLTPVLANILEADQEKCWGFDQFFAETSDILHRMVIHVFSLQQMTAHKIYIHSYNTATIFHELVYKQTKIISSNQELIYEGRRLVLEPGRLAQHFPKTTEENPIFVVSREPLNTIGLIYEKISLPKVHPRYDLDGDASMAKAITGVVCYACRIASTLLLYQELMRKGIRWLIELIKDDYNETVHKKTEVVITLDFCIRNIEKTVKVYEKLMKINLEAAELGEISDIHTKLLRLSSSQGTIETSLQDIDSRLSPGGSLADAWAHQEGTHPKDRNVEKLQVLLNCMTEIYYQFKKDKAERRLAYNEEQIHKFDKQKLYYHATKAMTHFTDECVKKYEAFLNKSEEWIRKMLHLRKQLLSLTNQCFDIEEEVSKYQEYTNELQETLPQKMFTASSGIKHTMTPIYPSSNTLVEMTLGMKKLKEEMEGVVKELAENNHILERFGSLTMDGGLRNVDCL
The conditions noted are these: at 0.1 µM.

This passage reports inhibition results from ChEMBL document CHEMBL1961873, “Compounds: GSK PKIS; Assays: Nanosyn kinase panel” (2012).

As a reminder, the inhibition is the drop in the measured response relative to a control, in per cent.

Where “and” joins values, the source holds several entries; their conditions need not be identical. Identical values can stand only once.

Chain of Serine/threonine-protein kinase SIK2 (Homo sapiens) (Q9H0K1 whole entry, looked up): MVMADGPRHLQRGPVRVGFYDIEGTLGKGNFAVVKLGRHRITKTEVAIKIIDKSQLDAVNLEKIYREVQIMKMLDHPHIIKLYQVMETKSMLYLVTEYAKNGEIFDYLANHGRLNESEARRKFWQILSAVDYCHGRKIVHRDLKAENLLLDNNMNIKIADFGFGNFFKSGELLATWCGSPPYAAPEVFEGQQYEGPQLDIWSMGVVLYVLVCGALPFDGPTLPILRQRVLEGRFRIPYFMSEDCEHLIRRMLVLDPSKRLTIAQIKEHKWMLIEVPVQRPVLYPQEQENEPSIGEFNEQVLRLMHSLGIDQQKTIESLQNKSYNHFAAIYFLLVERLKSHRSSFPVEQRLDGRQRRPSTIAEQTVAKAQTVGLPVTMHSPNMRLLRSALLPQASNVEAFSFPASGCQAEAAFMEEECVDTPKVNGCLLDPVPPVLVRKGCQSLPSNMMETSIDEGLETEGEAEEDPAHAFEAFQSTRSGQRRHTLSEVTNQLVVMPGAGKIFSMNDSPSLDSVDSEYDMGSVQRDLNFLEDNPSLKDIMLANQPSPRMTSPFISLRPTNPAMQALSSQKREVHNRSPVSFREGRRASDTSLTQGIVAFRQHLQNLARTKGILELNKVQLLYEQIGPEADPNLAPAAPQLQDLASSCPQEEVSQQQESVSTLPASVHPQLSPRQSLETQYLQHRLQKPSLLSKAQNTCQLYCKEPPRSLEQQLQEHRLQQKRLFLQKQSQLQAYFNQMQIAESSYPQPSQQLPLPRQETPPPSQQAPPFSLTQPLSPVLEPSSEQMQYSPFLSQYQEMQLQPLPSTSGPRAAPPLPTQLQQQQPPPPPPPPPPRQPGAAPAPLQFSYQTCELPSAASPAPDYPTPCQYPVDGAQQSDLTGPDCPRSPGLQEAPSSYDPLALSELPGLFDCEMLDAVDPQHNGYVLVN
Chain of Serine/threonine-protein kinase pim-2 (Homo sapiens) (Q9P1W9 whole entry, looked up): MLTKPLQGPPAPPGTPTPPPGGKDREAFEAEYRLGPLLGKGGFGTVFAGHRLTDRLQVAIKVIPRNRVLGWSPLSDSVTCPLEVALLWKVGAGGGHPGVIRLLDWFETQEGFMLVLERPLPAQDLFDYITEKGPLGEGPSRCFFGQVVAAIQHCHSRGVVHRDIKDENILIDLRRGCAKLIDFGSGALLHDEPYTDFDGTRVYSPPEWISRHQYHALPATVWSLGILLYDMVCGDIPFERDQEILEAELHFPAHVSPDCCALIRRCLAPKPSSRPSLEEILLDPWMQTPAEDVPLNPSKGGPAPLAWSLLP

For the compound `CCn1c(-c2nonc2N)nc2cncc(C(=O)NCCNC)c21`, the inhibition was found to be 18.8% in assay [1]; 26.3% in assay [2]; 69.3% in [3]; 1.39% in assay [4]; 1.58% in assay [5]; 3.17% in [6]. In addition, the inhibition came out at 9.07% in [7], 2.51% in assay [8], 6.02% in assay [9] and 4.08% in assay [10].

As to `COc1c(C(N)=O)cc(-c2ccc(Cl)cc2)cc1-c1ccc(S(N)(=O)=O)cc1`, the inhibition in [1] was -0.88%; in assay [2] it was -0.2%; in assay [3], 0.43%; in assay [4], 1.35%; in assay [5], 2.31%; in assay [6], 10.7%. Also, the inhibition in assay [7] is 16.1%; in assay [8], 8.28%; in [9], 6.93%; in assay [10], 4.69%.

Regarding `COc1cc(N2CCN(C(C)C)CC2)ccc1Nc1nc(Nc2cccc3ncccc23)c2cc[nH]c2n1`, the inhibition in assay [1] is 0.36%; in assay [2] it was -0.71%; in assay [3], 0.17%; in assay [4], 0.21%; in assay [5], -0.62%; in assay [6] it was -2.95%. The inhibition in assay [7] is 0.48%; in [8], -4.22%; in assay [9], 3.12%; in [10] it was -0.11%.

With `CN1CCC(C(=O)Nc2n[nH]c3nc(-c4ccc(O)cc4)c(Br)cc23)CC1`, the inhibition in assay [1] was 14.5% and 16.5%; in [2], 8.95% and 8.97%; in assay [3], 48.5% and 44.8%; in assay [4] it was 1.61% and 0.79%; in assay [5] it was 3.66% and 0.86%; in assay [6] it was 3.1% and 1.53%. In addition, the inhibition in assay [7] is 9.27% and 8.23%; in assay [8], 7.89% and -2.04%; in assay [9] it was 9.87% and 5.33%; in [10], 4.48% and 3.27%.

Turning to `Nc1ncnc2occ(-c3ccc(NC(=O)Nc4cc(C(F)(F)F)ccc4F)cc3)c12`, the inhibition in [1] was 0.09% and 1.14%; in assay [2], 0.34% and 0.04%; in assay [3], -1.35% and 1.44%; in assay [4], -0.03% and -0.81%; in assay [5] it was -1.65% and -0.72%; in assay [6] it was 5.31% and -3.84%. The inhibition is 6.74% and 3.25% in assay [7]; 6.29% and -4.61% in [8]; 1.48% and -6.22% in assay [9]; 0.47% and 0.44% in assay [10].

With `OCCCNc1nccc(-c2c(-c3ccc(F)cc3)nn3cc(C(F)(F)F)ccc23)n1`, the inhibition is -0.96% in [1]; -0.81% in [2]; -0.18% in assay [3]; -0.21% in [4]; -1.07% in assay [5]; 5.25% in [6]. Further, the inhibition in assay [7] was 6.5%; in assay [8] it was 7.07%; in assay [9] it was 16.9%; in [10], 2.49%.

With `O=C(Nc1n[nH]c2nnc(-c3cccnc3)cc12)C1CC1`, the inhibition in assay [1] was 28.7%; in assay [2], 26.8%; in [3] it was 69.7%; in [4], 0.13%; in [5], -0.19%; in [6], 1.74%. For the same compound, the inhibition in assay [7] is 5.12%; in assay [8], 1.86%; in assay [9], -1.67%; in [10], 0.25%.

For the compound `CC1=C(C(=O)Nc2ccc3[nH]ncc3c2)C(c2ccc(F)cc2)N=C(c2ccc(C(F)(F)F)nc2)N1` (stereo not given), the inhibition is 0.66% in [1]; 0.08% in [2]; -1.05% in assay [3]; 0.55% in assay [4]; 0.22% in assay [5]; 4.91% in assay [6]. The inhibition in assay [7] is 4.39%; in [8] it was 2.09%; in [9], 4.41%; in [10], -0.16%.

As for `COc1cccc(Nc2nccc(-c3cnn4ncccc34)n2)c1`, the inhibition in assay [1] worked out at 2.39%; in assay [2], 2.39%; in assay [3] it was 17.6%; in assay [4] it was 0.42%; in assay [5] it was 3.44%; in assay [6], 6.56%. The inhibition in assay [7] turned out to be 20.8%; in [8], 4.86%; in [9], 13.6%; in assay [10], 4.06%.

Turning to `CS(=O)(=O)CCNCc1ccc(-c2ccc3ncnc(Nc4ccc(OCc5cccc(C(F)(F)F)c5)cc4)c3c2)o1`, the inhibition was -0.48% in [1]; 1.17% in [2]; 4.36% in [3]; 1.34% in assay [4]; 1.44% in [5]; 1.69% in assay [6]. Besides, the inhibition in [7] stood at 7.19%; in assay [8], 6.4%; in [9], 8%; in [10] it was 3.15%.

In the case of `N#Cc1cccc(Nc2ncc(-c3ccccc3)o2)c1`, the inhibition in [1] was 0.47%; in assay [2], 0.1%; in assay [3], 2.79%; in assay [4], 1.22%; in assay [5], 2.58%; in [6] it was 1.14%. For the same compound, the inhibition amounted to 4% in assay [7], 1.76% in [8], 4.74% in assay [9] and 1.05% in [10].

In the case of `CCS(=O)(=O)c1ccc(OC)c(Nc2ncc(-c3cccc(F)c3)o2)c1`, the inhibition was determined as 0.08% in [1]; 0.31% in assay [2]; 3.65% in assay [3]; 2.11% in assay [4]; 2.01% in assay [5]; 7.36% in [6]. The inhibition in assay [7] was 29.4%; in assay [8], 8.6%; in assay [9] it was 36.7%; in [10], 5.98%.

Consider `COc1ccccc1-c1cc(/C=C2\C(=O)Nc3ncc(Br)cc32)cc(Br)c1O`, for which the inhibition in assay [1] was -0.06%; in assay [2], -1.67%; in assay [3] it was -1.54%; in [4], 1.35%; in assay [5], 0.67%; in assay [6], 3.09%. In addition, the inhibition in assay [7] was determined as 9.01%; in assay [8] it was 0.5%; in [9] it was 10.4%; in [10], 0.53%.

For the compound `CN(C)CCNC(=O)Nc1ccc(N(C)c2ccnc(Nc3ccc(CS(C)(=O)=O)cc3)n2)cc1`, the inhibition in assay [1] was 2.68%; in assay [2], -0.48%; in assay [3] it was -1.2%; in assay [4], 1.02%; in assay [5], 0.33%; in [6] it was 5.41%. In addition, the inhibition in assay [7] was 31.9%; in assay [8] it was 8.68%; in [9], 13.6%; in assay [10], 2.12%.

As for `COc1ccc2ncn(-c3cc(O[C@H](C)c4ccccc4C(F)(F)F)c(C(N)=O)s3)c2c1`, the inhibition in assay [1] was 0.75%; in assay [2], 1.24%; in [3] it was 7.53%; in assay [4], -0.11%; in assay [5], -0.07%; in assay [6] it was -1.94%. In addition, the inhibition turned out to be 15.9% in [7], 4.06% in [8], 5.38% in [9] and 1.28% in assay [10].

On to `NS(=O)(=O)c1cccc(N/C=C2\C(=O)Nc3ccccc32)c1`, for which the inhibition is 0.69% in assay [1]; -0.71% in assay [2]; -2.38% in assay [3]; 1.17% in assay [4]; 1.53% in assay [5]; 5.29% in assay [6]. The inhibition was 10.8% in assay [7], -0.72% in assay [8], 11.3% in assay [9] and 3.79% in assay [10].
